Reference: PubChem BioAssay (EPA / NIEHS)
Activity calls are given as the source filed them. How the source made its calls: active means hit-call score of the fitted dose curve at least 0.9, where 1 is the maximum; inactive means score below 0.9.

These molecules were tested against Transcription factor E2F1 (Homo sapiens) (UniProt Q01094) (assay: ATG_E2F_CIS: Attagene CIS-FACTORIAL HepG2 Assay for human E2F Transcription Factor 1 (AID 2282935)). Conditions: HepG2 Attagene cis-reporter, E2F reporter RNA transcripts; actives raise or lower the signal.
Transcription factor E2F1 (Homo sapiens), sequence (Q01094 whole entry, looked up): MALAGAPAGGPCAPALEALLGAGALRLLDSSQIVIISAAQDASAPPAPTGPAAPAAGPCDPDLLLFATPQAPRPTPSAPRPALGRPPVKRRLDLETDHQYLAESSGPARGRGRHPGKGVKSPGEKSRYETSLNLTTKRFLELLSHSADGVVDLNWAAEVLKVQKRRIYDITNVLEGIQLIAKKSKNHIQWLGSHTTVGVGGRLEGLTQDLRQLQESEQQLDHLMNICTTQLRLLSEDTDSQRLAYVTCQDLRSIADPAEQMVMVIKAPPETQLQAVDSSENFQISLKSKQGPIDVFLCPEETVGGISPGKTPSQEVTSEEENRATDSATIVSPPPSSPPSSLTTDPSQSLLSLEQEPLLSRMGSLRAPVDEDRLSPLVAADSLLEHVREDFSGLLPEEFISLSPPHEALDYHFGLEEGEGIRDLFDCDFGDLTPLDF
Procedure: ATG_CIS is a cell-based, multiplexed-readout assay that uses HepG2, a human liver cell line, with measurements taken at 24 hours after chemical dosing in a 24-well plate.ATG_E2F_CIS is one of 52 assay component(s) measured or calculated from the ATG_CIS assay. It is designed to make measurements of mRNA induction, a form of inducible reporter, as detected with fluorescence intensity signals by Reverse transcription polymerase chain reaction (RT-PCR) and Capillary electrophoresis technology.Data from the assay component ATG_E2F_CIS was analyzed into 1 assay endpoint. This assay endpoint, ATG_E2F_CIS, was analyzed with bidirectional fitting relative to DMSO as the negative control and baseline of activity. Using a type of inducible reporter, measures of mRNA for gain or loss-of-signal activity can be used to understand the reporter gene at the transcription factor-level as they relate to the gene E2F1. Furthermore, this assay endpoint can be referred to as a primary readout, because this assay has produced multiple assay endpoints where this one serves a reporter gene function. To generalize the intended target to other relatable targets, this assay endpoint is annotated to the dna binding intended target family, where the subfamily is E2F transcription factor.
Human liver HepG2 cells are transiently transfected with multiple reporter transcription units (MRTUs) in 6-well plates using FuGene 6 reagent (Roche; 3 ml FuGene/1 mg DNA). The MRTU constructs are regulated by a cis-regulating element (promoter). […] A major difference between the CIS and TRANS system is that in CIS activities of endogenous TFs are measured, whereas the TRANS assay evaluates changes in activities of exogenous, chimeric NR-Gal4 proteins. […] At the end of 24 hour incubation, total RNA was isolated using TriZol reagent (Invitrogen). The isolated RNA is then reverse-transcribed using oligo(dT) primer and Mo-MLV reverse transcriptase (Invitrogen) with DNAse I (Ambion) treatment for 30 min. The one-tenth of the produced cDNA was amplified by PCR using Taq DNA polymerase (Invitrogen) and two reporter sequence-specific primers. The PCR products were fluorescently labeled by primer extension with 6-arboxyfluorescein (6-FAM) 5'-labeled reporter sequence-specific primer (2 min at 95 C, 20 s at 68 C and 10 min at 72 C) and these products were digested with 5U of HpaI (New England Biolabs) for 2h at 37 C. The fragments were purified using Qiaquick PCR columns (Qiagen), analyzed on an ABI 3130xL genetic analyzer (Applied Biosystems) with peak positions identified by using a set of X-rhodamine (ROX)-labeled MapMarker1000 molecular weight standards (BioVentures). The raw capillary electrophoresis data was processed using Attagraph software (Attagene).

SMILES | outcome
CCN(CC)C(=S)SSC(=S)N(CC)CC | inactive
CCCCCCCC1CCC(=O)O1 (stereo not given) | inactive
C[Si](C)(C)C(F)(F)C(F)(F)C(F)(F)F | inactive
CC(C)c1nnc2ccc(-c3ocnc3-c3cc(F)ccc3F)cn12 | inactive
CC(C)C(=O)Nc1ccc([N+](=O)[O-])c(C(F)(F)F)c1 | inactive
FC(F)=C(F)C(F)(F)C(F)(F)C(F)(F)C(F)(F)C(F)(F)C(F)(F)F | inactive
CC[C@H](C)C(=O)O[C@H]1C[C@H](O)C=C2C=C[C@H](C)[C@H](CC[C@@H](O)C[C@@H](O)CC(=O)O)[C@H]21 | inactive
O=C(O)c1ccc2c(c1)nc(C(=O)NC1CCN(C3CC3)CC1)n2Cc1cc(-c2ccc(Cl)s2)on1 | inactive
C[C@]12C=CC(=O)C=C1CC[C@H]1[C@@H]3C[C@@H](O)[C@](O)(C(=O)CO)[C@@]3(C)C[C@H](O)[C@@]12F | inactive
O=S(=O)(O)c1ccc(N=Nc2c(O)ccc3cc(S(=O)(=O)O)ccc23)cc1 | inactive
NC(=O)NN=Cc1ccc([N+](=O)[O-])o1 | inactive
CNC(C)=O | inactive
OCCC(F)(F)C(F)(F)C(F)(F)C(F)(F)F | inactive
OCc1ccccc1 | inactive
O=C(Cl)C(F)(F)C(F)(F)C(F)(F)C(=O)Cl | inactive
Cc1cccc(O)c1C | inactive
NNC(=O)c1ccncc1 | inactive
CCCCCCCCCC | inactive
S=P(N1CC1)(N1CC1)N1CC1 | inactive
COc1cc(C(C)C)c2c(c1)S(=O)(=O)N(COc1cc(=O)n3cccc(OCCN4CCCCC4)c3n1)C2=O | inactive

SMILES | outcome
OCc1c[nH]c2ccccc12 | inactive
Cc1ncc([C@@H](CCCCCCc2ccc3c(n2)NCCC3)CC(=O)O)cn1 | inactive
CCCCOC(=O)c1ccccc1 | inactive
OC[C@H]1O[C@@](CO)(O[C@H]2O[C@H](CO)[C@@H](O)[C@H](O)[C@H]2O)[C@@H](O)[C@@H]1O | inactive
c1ccc2c(c1)-c1cccc3c1c-2cc1ccccc13 | inactive
OCCNCCO | inactive
C=CCc1cc(S(=O)(=O)c2ccc(O)c(CC=C)c2)ccc1O | inactive
FC(F)(F)COC(OCC(F)(F)F)OCC(F)(F)F | inactive
OC(Cn1cncn1)(Cn1cncn1)c1ccc(F)cc1F | inactive
COS(C)(=O)=O | inactive
OC(O)(C(F)C(O)(O)C(F)(F)F)C(F)(F)F | inactive
Cn1c(=O)c2[nH]cnc2n(C)c1=O | inactive
CC1(C)C(=O)N(Cl)C(=O)N1Cl | inactive
OCCOCCOCCO | inactive
FC(F)(F)C(F)(F)C(F)(F)C(F)(F)C(F)(F)C(F)(F)I | inactive
CCCCCOC(C)=O | inactive
O=C1CN(N=Cc2ccc([N+](=O)[O-])o2)C(=O)N1 | inactive
c1ccc2ncccc2c1 | inactive
CCn1nc(C)c2c1C(=O)NCC(c1ccc(O)cc1)=N2 | inactive
CCOc1ccc2[nH]cc(C(=O)NCc3ccccc3)c(=O)c2n1 | inactive
